This is one part of a sample in which hits are shown more often than they occur.
HDAC3 inhib: HDAC3 deacetylase inhibitors, primary screen, biochemical, fluorescence, cell-free homogeneous; inhibition, % at 8.3 µM; recombinant HDAC3, fluorogenic peptide/trypsin coupled; actives 0.15% (n = 320,000); Histone deacetylase 3 (Homo sapiens), O15379; in the data active = inhibition above about 26%, passing the limit was not always enough; inconclusive = no clear call, values can overlap the other calls
Target sequence (O15379 whole entry, looked up): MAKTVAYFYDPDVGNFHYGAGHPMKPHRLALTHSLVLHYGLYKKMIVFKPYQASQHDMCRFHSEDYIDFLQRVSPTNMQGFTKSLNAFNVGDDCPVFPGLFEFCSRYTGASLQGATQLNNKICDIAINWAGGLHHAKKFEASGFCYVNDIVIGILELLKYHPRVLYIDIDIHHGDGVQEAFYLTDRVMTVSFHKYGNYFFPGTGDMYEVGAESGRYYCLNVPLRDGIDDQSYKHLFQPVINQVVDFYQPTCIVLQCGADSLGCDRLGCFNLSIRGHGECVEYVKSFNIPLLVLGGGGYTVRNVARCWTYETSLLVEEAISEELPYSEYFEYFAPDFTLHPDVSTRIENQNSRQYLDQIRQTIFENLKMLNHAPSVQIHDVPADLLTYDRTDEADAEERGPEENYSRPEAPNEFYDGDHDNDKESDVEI
ALR H2O2 inh: inhibitors of human ALR sulfhydryl oxidase, primary screen, biochemical, H2O2 detection, HRP-luminol luminescence, single point; inhibition, % (no concentration beside the values); AID 485317, 2010; purified ALR, DTT oxidation; actives 3.8% (n = 290,000);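 active = mean replicate inhibition above about 79%, with every replicate also reaching it, limit read from the data; inconclusive = only one of the two criteria met; inactive = mean below limit and not every replicate reaching it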
Target sequence (P55789 whole entry, looked up): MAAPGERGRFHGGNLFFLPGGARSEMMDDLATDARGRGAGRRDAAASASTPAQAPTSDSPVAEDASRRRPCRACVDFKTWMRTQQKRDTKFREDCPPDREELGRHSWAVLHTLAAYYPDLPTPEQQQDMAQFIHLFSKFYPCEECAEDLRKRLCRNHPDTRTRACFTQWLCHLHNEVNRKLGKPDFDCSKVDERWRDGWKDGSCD
NPR1 activator: GC-A stimulated cGMP production enhancers – HEK293 GC-A cells, cGMP TR-FRET, EC30 ANP, primary screen; Atrial natriuretic peptide receptor 1 (Homo sapiens), P16066; 0% at EC30 ANP, 100% saturating ANP; activation, % at 10 µM; actives 0.14% (n = 370,000); in the data active = activation above about 40%
NPR2 activator: human GC-B receptor activators, primary screen, HEK293 GC-B cells, cGMP TR-FRET, EC30 CNP. Atrial natriuretic peptide receptor 2 (Homo sapiens), P20594. 0% at EC30 CNP, 100% saturating CNP. activation, % at 10 µM. actives 0.11% (n = 370,000);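 active = activation at 10 µM reaching about 35% in either raw or pattern-adjusted values, limit read from the data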
Numbers without * were called inactive; ? = inconclusive; nt = no result shown.

SMILES	HDAC3 inhib	ALR H2O2 inh	NPR1 activator	NPR2 activator
CC(=O)Oc1ccc2c(=O)c(Oc3ccccc3)coc2c1OC(C)=O	13.4	99.3*	-0.5	-1.8
CCc1ccc(C(=O)COC(=O)c2cccnc2Cl)cc1	-0.8	-9.4	5.9	6.0
Cc1cccc(C(=O)Nc2sc3c(c2C(=O)O)CCC3)c1	10.1	57.0	2.2	-8.8
O=S1(=O)CC(NCc2ccccc2)C(Nc2ccccc2)C1 (centres undefined)	-0.9	34.9	-0.9	-1.3
COc1cc(/C=N/NC(=O)c2cccc(S(=O)(=O)N3CCCC3)c2)cc(OC)c1O	6.5	99.1*	-3.8	-7.7
Cc1cc(C)c(S(=O)(=O)Nc2ccc(O)cc2)c(C)c1	2.2	98.7*	2.2	4.6
O=C(c1cc2ccccc2[nH]1)N(Cc1cccnc1)CC1CCCN(C2CCCCC2)C1 (centres undefined)	0.6	-27.9	-4.5	-4.2
COC(=O)[C@H](CC(C)C)N(CCCc1cn(Cc2ccccc2)nn1)S(=O)(=O)c1ccccc1Br	nt	nt	-4.3	2.3
O=C1NC(=O)/C(=C/c2cccc3ccccc23)S1	0.6	38.7	1.7	-2.5
O=[N+]([O-])c1cc([N+](=O)[O-])c2nonc2c1Nc1ccc(O)cc1	7.8	99.2*	-2.6	-1.1
COc1cccc(NC(=O)CSc2nnc(-c3ccoc3C)n2-c2ccccc2)c1	-10.0	0.7	-21.8	-12.1
Cc1cc(=O)oc2cc(OC(C)C(=O)O)c(Cl)cc12 (centres undefined)	-11.2	1.4	2.9	0.2
CC(C)c1cc(C(C)C)c(S(=O)(=O)N2CCC(C(=O)NCc3cccs3)CC2)c(C(C)C)c1	nt	nt	-0.5	1.9
CCCN(C)C1CN(Cc2cn(Cc3ccc(F)cc3)nn2)S(=O)(=O)C1 (centres undefined)	nt	nt	1.0	3.6
COc1ccc(OC)c(S(=O)(=O)Nc2cc3c(cc2N2CCCC2)n(C)c(=O)c(=O)n3C)c1	-1.4	-37.5	0.5	-4.0
CCN1CCN(CCn2c(=S)[nH]c3cc4c(cc3c2=O)OCO4)CC1	8.4	92.4*	7.0	-2.9
COc1ccccc1N1CCN(C(=O)c2ccc3c(c2)CCN3S(=O)(=O)c2ccccc2)CC1	-5.4	2.3	-2.3	2.1
Cc1cc(NC(=O)CSc2c3c(nc4ccccc24)CCC3)no1	6.2	97.9*	6.5	-2.4
CCOC(=O)c1sc2nc(C)nc(N3CCN(S(=O)(=O)c4ccccc4)CC3)c2c1C	2.7	nt	-8.3	-4.7
O=C1c2ccccc2C(Nc2ccc3c(c2)OCO3)N1Cc1ccc2c(c1)OCO2 (centres undefined)	1.9	8.6	59.1*	-5.5
Cc1ccc(N=Nc2c(N)[nH]n3c(=O)cc(C)nc23)cc1	2.6	97.1*	2.4	-5.2
CC[N+](CC)(CC)CC(=O)Nc1ccc(SC(F)F)cc1	?	-10.8	2.3	0.8
Cc1ccccc1S(=O)(=O)Oc1cccc2c(O)cccc12	1.6	98.9*	2.6	2.9
CCN(CC)S(=O)(=O)c1cccc(C(=O)N/N=C/c2cc(OC)c(O)c(OC)c2)c1	4.8	99.3*	-1.7	-5.4
COC(=O)[C@]1(CNC(=O)NCCc2ccc(OC)c(OC)c2)CC(=O)N(C)[C@@H]1c1ccccc1	nt	nt	0.1	4.2
SMILES	HDAC3 inhib	ALR H2O2 inh	NPR1 activator	NPR2 activator
Cc1ccsc1-c1n[nH]c(=S)n1CC(C)C	-0.5	94.1*	0.6	1.8
Cc1noc(C)c1C(=O)N1CCCC(C)(C(=O)NS(=O)(=O)C2CC2)C1 (centres undefined)	nt	nt	0.2	10.2
O=C1NC[C@H](CCCCN2C[C@H](Cc3ccc(O)cc3)N(CC3CCCCC3)C(=O)C2=O)N(CCc2ccc(O)cc2)C1=O	nt	nt	0.3	1.6
CCN(CC)C(=O)C1=C(C)N(Cc2ccc(OC)cc2)C(=O)C(CC(=O)NC(c2ccccc2)c2ccccc2)C1 (centres undefined)	nt	nt	-9.7	-4.8
O=C(CCc1[nH]c2ccccc2c1Sc1ccccc1)NCCO	0.3	98.8*	43.3*	16.1
COC(=O)c1ccc(OC(=O)C23CCC(C)(C(=O)O2)C3(C)C)cc1 (centres undefined)	6.6	3.7	0.0	-0.6
O=C(NC1CCCCC1)c1sc(=S)n2c1[nH]c(=O)c1ccccc12	6.6	96.9*	5.7	3.3
CC(=O)Nc1ccc(SC[C@H](Cc2ccccc2)N2CC[C@@H](C(C)(C)C)CCC2=O)cc1	0.0	98.7*	-0.7	1.2
CC(C)(C)[C@H]1CCC(=O)N([C@H](CSc2ccccc2)Cc2ccccc2)CC1	-3.4	-2.6	-0.5	-1.5
C=CCn1c(SCC(=O)N2CCc3ccccc3C2)nc2sc(C)c(C)c2c1=O	8.5	0.9	-0.6	-3.1
Cn1nc(-c2ccc(Cl)cc2)c2cc(C(=O)NCC3CCCO3)sc21 (centres undefined)	-15.1	92.6*	13.6	5.5
CC1(C)Nc2ccccc2N(Cc2ccc([N+](=O)[O-])cc2)C1=O	4.5	95.8*	-4.4	3.1
O=C(NC(=S)NNC(=O)c1ccccc1[N+](=O)[O-])c1ccc(Br)cc1	-0.2	98.8*	2.1	-3.0
CC(=O)Oc1cc2oc(=O)cc(C)c2cc1Cl	-246.2	96.9*	-0.2	-1.6
CN(C)c1ccc(/C=C/c2ccc3ccccc3[n+]2C)cc1	16.7	98.4*	-48.0	-53.2
O=C(CSc1nnc(SCc2ccccc2)s1)N/N=C/C=C\c1ccco1	13.4	97.3*	-6.0	2.7
N#C/C(=N/Nc1ccccc1[N+](=O)[O-])C(N)=S	8.8	-1.2	2.4	1.6
Cc1cc(N2C(=O)C(O)=C(C(=O)c3cc4ccccc4o3)C2c2ccc(OC(C)C)cc2)no1 (centres undefined)	5.7	95.7*	11.3	-3.5
COC1C(O)CCC2(CO2)C1C1(C)OC1CC=C(C)C (centres undefined)	nt	nt	4.0	2.1
CCN1CCN(Cc2oc(CO)cc(=O)c2O)CC1	1.2	-4.2	-1.7	5.2
Cc1ccc2cc3cc(C(=O)NCCCN4CCCC4=O)oc3nc2c1	-62.9	78.0*	0.4	-4.9
COc1cccc(C2c3[nH]c4ccccc4c3C[C@H]3C(=O)N(CCCCCO)CC(=O)N23)c1 (some centres undefined)	4.0	98.0*	-14.0	-9.5
C=CCOc1c(CNc2ccc3[nH]c(=O)[nH]c3c2)cccc1OC	0.5	98.8*	-6.5	-9.2
O=C(OC1CCCCC1=O)c1cc(Cl)ccc1[N+](=O)[O-] (centres undefined)	4.9	90.7*	-2.2	0.0
O=C(O)Cc1ccc(O)c(F)c1	-3.8	nt	2.3	-2.4
SMILES	HDAC3 inhib	ALR H2O2 inh	NPR1 activator	NPR2 activator
CC(C)(C)CC(=O)Nc1ccc(Nc2ccccc2)cc1	4.5	98.5*	1.3	-0.2
O=C(O)C1C2CCC(C2)C1C(=O)NCCc1ccccc1 (centres undefined)	1.2	-2.2	0.5	1.8
Cc1cccc(/C(N)=N/OC(=O)c2ccc3c(c2)OCO3)c1	2.2	97.2*	2.8	-2.6
C/C(=N\NC(=O)c1cc(-c2ccco2)nc2ccccc12)c1cccnc1	-7.3	17.5	-0.5	2.6
O=C(O)C1CCN(C(=O)c2ccccc2N2C(=O)[C@@H]3Cc4c([nH]c5ccccc45)C(c4cccc(Cl)c4)N3C2=O)CC1 (some centres undefined)	6.7	98.8*	52.9*	58.4*
COc1cc(C#CC#CCN2CCCCC2)ccc1O	5.5	99.2*	-2.7	-6.0
COc1ccc(CNC(=O)CS(=O)(=O)Cc2nc(-c3cccc(OC)c3)oc2C)cc1	2.7	90.5*	-2.6	-8.6
NNc1nc(-c2ccccc2)cs1	nt	99.1*	0.7	0.7
